Source: the supplement of paper PMC4466140

The binders below were run against AgAbp1 (assay: SPOT peptide array binding signal intensity (averaged, normalized) (arbitrary units (background-subtracted, floor 0; scale differs between SH3 domains)); higher = stronger binding of the SH3 domain to the peptide).
How it was run: (§1)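 Binding signal is given in arbitrary units that differ between domains and is the normalized, background-subtracted spot intensity averaged across replicates. Each GST-SH3 fusion from one of four yeast species was made in E. coli BL21(DE3), purified on glutathione Sepharose and incubated at 10 μg/ml overnight at 4°C on cellulose-bound synthetic 15-mer peptides in which cysteines were replaced by serines. Detection used anti-GST antibody, an HRP anti-mouse secondary and luminol, followed by imaging and Genespotter quantification.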

Binder	SPOT peptide array binding signal intensity
PLQSKIPMLPSRRTM	98.5

Each binder was assayed against AgBbc1 in the same assay as above.
How it was run: as §1

Binder	SPOT peptide array binding signal intensity
PLQSKIPMLPSRRTM	267

What follows are binders tested against AgBem1-D1 in the same assay as above.
How it was run: as §1

Binder	SPOT peptide array binding signal intensity
PLQSKIPMLPSRRTM	26.5

What follows are binders tested against AgBzz1-D1 in the same assay as above.
How it was run: as §1

Binder	SPOT peptide array binding signal intensity
PLQSKIPMLPSRRTM	48

Each binder was assayed against AgBzz1-D2 in the same assay as above.
How it was run: as §1

Binder	SPOT peptide array binding signal intensity
PLQSKIPMLPSRRTM	9

The binders below were run against AgCyk3 in the same assay as above.
How it was run: as §1

Binder	SPOT peptide array binding signal intensity
PLQSKIPMLPSRRTM	3

These binders were tested against AgFus1 in the same assay as above.
How it was run: as §1

Binder	SPOT peptide array binding signal intensity
PLQSKIPMLPSRRTM	98.5

These binders were tested against AgHof1 in the same assay as above.
How it was run: as §1

Binder	SPOT peptide array binding signal intensity
PLQSKIPMLPSRRTM	211

Each binder was assayed against AgHse1 in the same assay as above.
How it was run: as §1

Binder	SPOT peptide array binding signal intensity
PLQSKIPMLPSRRTM	300

Each binder was assayed against AgLsb1 in the same assay as above.
How it was run: as §1

Binder	SPOT peptide array binding signal intensity
PLQSKIPMLPSRRTM	555

The binders below were run against AgLsb4 in the same assay as above.
How it was run: as §1

Binder	SPOT peptide array binding signal intensity
PLQSKIPMLPSRRTM	4990

The binders below were run against AgMyo5 in the same assay as above.
How it was run: as §1

Binder	SPOT peptide array binding signal intensity
PLQSKIPMLPSRRTM	≤ 0

The binders below were run against AgNbp2 in the same assay as above.
How it was run: as §1

Binder	SPOT peptide array binding signal intensity
PLQSKIPMLPSRRTM	302

Each binder was assayed against AgRvs167 in the same assay as above.
How it was run: as §1

Binder	SPOT peptide array binding signal intensity
PLQSKIPMLPSRRTM	483

These binders were tested against AgSho1 in the same assay as above.
How it was run: as §1

Binder	SPOT peptide array binding signal intensity
PLQSKIPMLPSRRTM	131

These binders were tested against AgSla1-D1-D2 in the same assay as above.
How it was run: as §1

Binder	SPOT peptide array binding signal intensity
PLQSKIPMLPSRRTM	28

The binders below were run against AgSla1-D3 in the same assay as above.
How it was run: as §1

Binder	SPOT peptide array binding signal intensity
PLQSKIPMLPSRRTM	6.5

The binders below were run against CaAbp1-D1 in the same assay as above.
How it was run: as §1

Binder	SPOT peptide array binding signal intensity
PLQSKIPMLPSRRTM	470

Each binder was assayed against CaAbp1-D2 in the same assay as above.
How it was run: as §1

Binder	SPOT peptide array binding signal intensity
PLQSKIPMLPSRRTM	342

The binders below were run against CaBbc1 in the same assay as above.
How it was run: as §1

Binder	SPOT peptide array binding signal intensity
PLQSKIPMLPSRRTM	694

Each binder was assayed against CaBem1-D1 in the same assay as above.
How it was run: as §1

Binder	SPOT peptide array binding signal intensity
PLQSKIPMLPSRRTM	10.5

Each binder was assayed against CaBzz1-D1 in the same assay as above.
How it was run: as §1

Binder	SPOT peptide array binding signal intensity
PLQSKIPMLPSRRTM	274

These binders were tested against CaBzz1-D2 in the same assay as above.
How it was run: as §1

Binder	SPOT peptide array binding signal intensity
PLQSKIPMLPSRRTM	224

What follows are binders tested against CaCyk3 in the same assay as above.
How it was run: as §1

Binder	SPOT peptide array binding signal intensity
PLQSKIPMLPSRRTM	18.5

Each binder was assayed against CaFus1 in the same assay as above.
How it was run: as §1

Binder	SPOT peptide array binding signal intensity
PLQSKIPMLPSRRTM	897

These binders were tested against CaHof1 in the same assay as above.
How it was run: as §1

Binder	SPOT peptide array binding signal intensity
PLQSKIPMLPSRRTM	1

The binders below were run against CaHse1 in the same assay as above.
How it was run: as §1

Binder	SPOT peptide array binding signal intensity
PLQSKIPMLPSRRTM	195

These binders were tested against CaLsb1 in the same assay as above.
How it was run: as §1

Binder	SPOT peptide array binding signal intensity
PLQSKIPMLPSRRTM	18.2

Each binder was assayed against CaLsb4 in the same assay as above.
How it was run: as §1

Binder	SPOT peptide array binding signal intensity
PLQSKIPMLPSRRTM	5220

Each binder was assayed against CaMyo5 in the same assay as above.
How it was run: as §1

Binder	SPOT peptide array binding signal intensity
PLQSKIPMLPSRRTM	30

What follows are binders tested against CaNbp2 in the same assay as above.
How it was run: as §1

Binder	SPOT peptide array binding signal intensity
PLQSKIPMLPSRRTM	881

What follows are binders tested against CaRvs167 in the same assay as above.
How it was run: as §1

Binder	SPOT peptide array binding signal intensity
PLQSKIPMLPSRRTM	1060

What follows are binders tested against CaRvs167-3 in the same assay as above.
How it was run: as §1

Binder	SPOT peptide array binding signal intensity
PLQSKIPMLPSRRTM	4

These binders were tested against CaSho1 in the same assay as above.
How it was run: as §1

Binder	SPOT peptide array binding signal intensity
PLQSKIPMLPSRRTM	400

Each binder was assayed against CaSla1-D1-D2 in the same assay as above.
How it was run: as §1

Binder	SPOT peptide array binding signal intensity
PLQSKIPMLPSRRTM	1030

What follows are binders tested against CaSla1-D3 in the same assay as above.
How it was run: as §1

Binder	SPOT peptide array binding signal intensity
PLQSKIPMLPSRRTM	332

The binders below were run against ScAbp1 in the same assay as above.
How it was run: as §1

Binder	SPOT peptide array binding signal intensity
PLQSKIPMLPSRRTM	34.5

These binders were tested against ScBbc1 in the same assay as above.
How it was run: as §1

Binder	SPOT peptide array binding signal intensity
PLQSKIPMLPSRRTM	246

These binders were tested against ScBem1-D1 in the same assay as above.
How it was run: as §1

Binder	SPOT peptide array binding signal intensity
PLQSKIPMLPSRRTM	2

What follows are binders tested against ScBzz1-D1 in the same assay as above.
How it was run: as §1

Binder	SPOT peptide array binding signal intensity
PLQSKIPMLPSRRTM	≤ 0

The binders below were run against ScBzz1-D2 in the same assay as above.
How it was run: as §1

Binder	SPOT peptide array binding signal intensity
PLQSKIPMLPSRRTM	27

The binders below were run against ScCyk3 in the same assay as above.
How it was run: as §1

Binder	SPOT peptide array binding signal intensity
PLQSKIPMLPSRRTM	9

These binders were tested against ScFus1 in the same assay as above.
How it was run: as §1

Binder	SPOT peptide array binding signal intensity
PLQSKIPMLPSRRTM	218

What follows are binders tested against ScHof1 in the same assay as above.
How it was run: as §1

Binder	SPOT peptide array binding signal intensity
PLQSKIPMLPSRRTM	79

What follows are binders tested against ScHse1 in the same assay as above.
How it was run: as §1

Binder	SPOT peptide array binding signal intensity
PLQSKIPMLPSRRTM	127

The binders below were run against ScLsb1 in the same assay as above.
How it was run: as §1

Binder	SPOT peptide array binding signal intensity
PLQSKIPMLPSRRTM	287

These binders were tested against ScLsb2 in the same assay as above.
How it was run: as §1

Binder	SPOT peptide array binding signal intensity
PLQSKIPMLPSRRTM	629

The binders below were run against ScLsb3 in the same assay as above.
How it was run: as §1

Binder	SPOT peptide array binding signal intensity
PLQSKIPMLPSRRTM	5990

Each binder was assayed against ScLsb4 in the same assay as above.
How it was run: as §1

Binder	SPOT peptide array binding signal intensity
PLQSKIPMLPSRRTM	2850

What follows are binders tested against ScMyo3 in the same assay as above.
How it was run: as §1

Binder	SPOT peptide array binding signal intensity
PLQSKIPMLPSRRTM	≤ 0

These binders were tested against ScMyo5 in the same assay as above.
How it was run: as §1

Binder	SPOT peptide array binding signal intensity
PLQSKIPMLPSRRTM	≤ 0

Each binder was assayed against ScNbp2 in the same assay as above.
How it was run: as §1

Binder	SPOT peptide array binding signal intensity
PLQSKIPMLPSRRTM	760

These binders were tested against ScPex13 in the same assay as above.
How it was run: as §1

Binder	SPOT peptide array binding signal intensity
PLQSKIPMLPSRRTM	945

The binders below were run against ScRvs167 in the same assay as above.
How it was run: as §1

Binder	SPOT peptide array binding signal intensity
PLQSKIPMLPSRRTM	2220

What follows are binders tested against ScSho1 in the same assay as above.
How it was run: as §1

Binder	SPOT peptide array binding signal intensity
PLQSKIPMLPSRRTM	586

The binders below were run against ScSla1-D1-D2 in the same assay as above.
How it was run: as §1

Binder	SPOT peptide array binding signal intensity
PLQSKIPMLPSRRTM	999

Each binder was assayed against ScSla1-D3 in the same assay as above.
How it was run: as §1

Binder	SPOT peptide array binding signal intensity
PLQSKIPMLPSRRTM	514

These binders were tested against SpAbp1-D1 in the same assay as above.
How it was run: as §1

Binder	SPOT peptide array binding signal intensity
PLQSKIPMLPSRRTM	149

What follows are binders tested against SpBbc1 in the same assay as above.
How it was run: as §1

Binder	SPOT peptide array binding signal intensity
PLQSKIPMLPSRRTM	14

These binders were tested against SpBzz1-D1 in the same assay as above.
How it was run: as §1

Binder	SPOT peptide array binding signal intensity
PLQSKIPMLPSRRTM	953

These binders were tested against SpBzz1-D2 in the same assay as above.
How it was run: as §1

Binder	SPOT peptide array binding signal intensity
PLQSKIPMLPSRRTM	2

These binders were tested against SpCyk3 in the same assay as above.
How it was run: as §1

Binder	SPOT peptide array binding signal intensity
PLQSKIPMLPSRRTM	16

These binders were tested against SpHof1 in the same assay as above.
How it was run: as §1

Binder	SPOT peptide array binding signal intensity
PLQSKIPMLPSRRTM	61.2

What follows are binders tested against SpHof1-2 in the same assay as above.
How it was run: as §1

Binder	SPOT peptide array binding signal intensity
PLQSKIPMLPSRRTM	76.2

These binders were tested against SpHof1-3 in the same assay as above.
How it was run: as §1

Binder	SPOT peptide array binding signal intensity
PLQSKIPMLPSRRTM	108

These binders were tested against SpHse1 in the same assay as above.
How it was run: as §1

Binder	SPOT peptide array binding signal intensity
PLQSKIPMLPSRRTM	272

Each binder was assayed against SpLsb1 in the same assay as above.
How it was run: as §1

Binder	SPOT peptide array binding signal intensity
PLQSKIPMLPSRRTM	612

Each binder was assayed against SpLsb4 in the same assay as above.
How it was run: as §1

Binder	SPOT peptide array binding signal intensity
PLQSKIPMLPSRRTM	5580

The binders below were run against SpMyo1 in the same assay as above.
How it was run: as §1

Binder	SPOT peptide array binding signal intensity
PLQSKIPMLPSRRTM	61.5

The binders below were run against SpNbp2 in the same assay as above.
How it was run: as §1

Binder	SPOT peptide array binding signal intensity
PLQSKIPMLPSRRTM	118

These binders were tested against SpPex13 in the same assay as above.
How it was run: as §1

Binder	SPOT peptide array binding signal intensity
PLQSKIPMLPSRRTM	224

These binders were tested against SpRvs167 in the same assay as above.
How it was run: as §1

Binder	SPOT peptide array binding signal intensity
PLQSKIPMLPSRRTM	2200

What follows are binders tested against SpSla1-D1-D2 in the same assay as above.
How it was run: as §1

Binder	SPOT peptide array binding signal intensity
PLQSKIPMLPSRRTM	68

The binders below were run against SpSla1-D3 in the same assay as above.
How it was run: as §1

Binder	SPOT peptide array binding signal intensity
PLQSKIPMLPSRRTM	173
